Source: PubChem BioAssay (The Scripps Research Institute Molecular Screening Center)
GalR3 antag: GalR3 antagonists in HEK293 cells, primary screen, cell-based, fluorescence readout. Galanin receptor type 3 (Homo sapiens), O60755. HEK293 GalR3-CNG cAMP membrane potential fluorescence; galR3 body fused to GalR1 C-terminus. inhibition, % at 3 µM. 360,000 compounds, 0.44% hits. AID 651719, 2012;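 active means inhibition above the screen-wide average plus 3 SD, cut at about 13% in these data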;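 further: forskolin and galanin both at EC90 stimulate the cells; cAMP rise reported by CNG channel membrane potential dye signal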
Target sequence (O60755 1-299 limits assumed): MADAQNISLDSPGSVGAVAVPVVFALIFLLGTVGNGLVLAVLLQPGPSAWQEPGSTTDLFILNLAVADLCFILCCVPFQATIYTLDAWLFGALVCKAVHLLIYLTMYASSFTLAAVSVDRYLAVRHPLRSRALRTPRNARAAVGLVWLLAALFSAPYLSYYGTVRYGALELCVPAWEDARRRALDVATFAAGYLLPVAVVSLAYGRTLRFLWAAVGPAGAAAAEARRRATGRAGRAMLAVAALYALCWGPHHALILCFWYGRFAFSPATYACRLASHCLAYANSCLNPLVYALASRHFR
SRC2 inh: inhibition of GAL4-SRC2 driven luciferase reporter, primary screen, SRC2 inhibitor project, cell-based, luminescence; Nuclear receptor coactivator 2 (Homo sapiens), Q15596; HEK293 GAL4-SRC2 luciferase reporter; inhibition, % at 9 µM; 370,000 compounds, 0.17% hits;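 active means inhibition above the mean inhibition of all tested compounds plus 3 SD, set per campaign, cut at about 52% in these data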
NCOA1 inh: SRC1 coactivator transcriptional activity inhibitors, primary screen, cell-based, luminescence | 360,000 compounds, 0.12% hits | Nuclear receptor coactivator 1 (Homo sapiens), Q15788 | inhibition, % at 3.6 µM | HEK293 GAL4-SRC1 luciferase reporter;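 active means inhibition above the campaign mean plus 3 SD, with each screening campaign given its own cutoff, cut at about 60% in these data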
LRH-1 inv ag: LRH-1 (NR5A2) inverse agonists, primary screen, cell-based, luminescence, HEK293T, StAR-luciferase reporter; 360,000 compounds, 0.13% hits; inhibition, % at 3.6 µM; LRH-1 transfected, 24 h; AID 602396, 2012;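 active means inhibition above the mean inhibition of all tested compounds plus 3 SD, cut at about 73% in these data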
NCOA3 inh: SRC3 coactivator transcriptional activity inhibitors, primary screen, cell-based, luminescence; AID 588352, 2011; 360,000 compounds, 0.17% hits; HEK293 GAL4-SRC3 luciferase reporter; inhibition, % at 3.6 µM; Nuclear receptor coactivator 3 (Homo sapiens), Q9Y6Q9;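 active means inhibition above a per-campaign cutoff, the mean of all compounds plus 3 SD, cut at about 60% in these data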;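 further: higher means less SRC3-driven luciferase light from the GAL4 reporter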
COUP-TFII inh: NR2F2 transcriptional activity inhibitors, primary screen, cell-based, luciferase reporter, HEK293T, luminescence; COUP transcription factor 2 (Homo sapiens), P24468; HEK293T NGFI-A luciferase reporter; inhibition, % at 8.6 µM; 370,000 compounds, 0.7% hits; AID 686940, 2013;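 active means inhibition above a per-plate cutoff, mean inhibition of test wells between control levels plus 3 SD, cut at about 38% in these data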;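 further: cells cotransfected with COUP-TFII expression vector driving the NGFI-A reporter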
Gal4-VP16 ctr: Gal4-VP16 luciferase reporter inhibitors, counter-screen for COUP-TFII antagonist project, cell-based, luminescence, HEK293; shares compounds with COUP-TFII inh; inhibition, % at 8.5 µM; 2,500 compounds, 25% hits; AID 687007, 2013; in the data active means inhibition above about 13%
NR2F2 inh conf: NR2F2 transcriptional activity inhibitors, confirmation, cell-based, luciferase reporter, HEK293, triplicate; shares compounds with COUP-TFII inh; HEK293 NGFI-A luciferase reporter, luminescence; inhibition, % at 8.5 µM; 2,500 compounds, 45% hits;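 active means mean inhibition over three repeats above a set limit taken from the earlier primary screen, cut at about 38% in these data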
A number is an active result; . = inactive; / = no result shown. Rows were chosen to be rich in hits. Some 1.1% of all compounds tested hit in one or more screens of this group.

SMILES	GalR3 antag	SRC2 inh	NCOA1 inh	LRH-1 inv ag	NCOA3 inh	COUP-TFII inh	Gal4-VP16 ctr	NR2F2 inh conf
COc1ccc(-c2noc(CCCC(=O)NC3CCCC3)n2)cc1	.	53	.	.	.	54	.	.
Cc1nn(C)c(C)c1NC(=O)COc1ccc(Cl)cc1Br	52.7	.	.	.	.	51.2	.	50.4
NC(=O)c1ncn2c(=O)n(CCCl)nnc12	.	.	/	/	/	.	/	/
O=C(Nc1ccc(CN2CCS(=O)(=O)CC2)cc1)c1ccc(C(F)(F)F)cc1	.	.	.	.	.	50	.	.
Cc1nn(-c2ccccc2)c(C)c1C(=O)OC(C)C(=O)NC1CCCCC1C (stereo not drawn)	.	.	.	.	.	39	.	.
Cc1cc(N2CCN(C(=O)Oc3ccc([N+](=O)[O-])cc3)CC2)c2ccccc2n1	.	.	/	.	/	43	.	.
NS(=O)(=O)c1ccc(CCNc2ncnc3sccc23)cc1	.	.	.	.	.	53	.	.
Fc1ccccc1-c1n[nH]c(=S)n1N=Cc1ccc(-c2ccccc2)cc1	/	.	/	/	/	.	/	/
O=[N+]([O-])c1nn(-c2ccc3c(c2)OCCO3)n(O)c1=Nc1ccccc1	.	84	76	94	85	91	.	.
CCC(=O)Nc1ccc2c(c1)C(=O)N(C)[C@@H]1CC[C@@H](CC(=O)OC)O[C@H]1CO2	/	.	/	/	/	.	/	/
CC(C)Oc1ccc(/C=C(\C#N)C(=O)NC2CC2)cc1	.	.	.	.	.	82.4	.	.
O=C(NNC1=Nc2ccccc2SC1)c1ccccc1F	.	.	.	.	.	38.1	.	.
Cc1cc(NC2CCCC2)n2ncc(-c3ccccc3)c2n1	.	.	.	.	.	47.5	.	51.8
COc1ccc(C(C(=O)NC2CCCC2)n2c(CSCCOc3ccccc3)nc3ccccc32)cc1 (stereo not drawn)	.	79	/	.	/	70	28	46
CC(=O)NCCc1nc(-c2ccc(Cl)cc2)no1	.	.	.	.	.	.	/	/
O=C(O)c1ccc(NC2=C/C(=N/S(=O)(=O)c3cccs3)c3ccccc3C2=O)cc1	.	.	.	.	.	.	/	/
Cc1cc(C(=O)COc2cccnc2[N+](=O)[O-])c(C)n1-c1ccccc1F	.	.	.	.	.	48	.	.
O=C(c1ccc(Cl)c(S(=O)(=O)N2CCCCCC2)c1)N1CCN(c2ccccn2)CC1	.	.	.	.	.	42	.	.
Cc1[nH]c2ccccc2c1CC(=O)Nc1ccc(Nc2cccnc2)c(-c2ccc(Oc3ccccc3)cc2)c1	.	.	/	/	/	.	/	/
COC(=O)C1=C(C(=O)OC)[C@@]2([C@H](Cc3ccc(C)cc3)Nc3ccccc3)C=C[C@@H]1O2	/	/	/	/	/	49	.	.
O=C(COc1ccc2ccccc2c1Br)Nc1cccnc1	.	.	.	.	.	.	/	/
Cc1ccc(C(=O)Nc2cc(C(C)C)c(O)c(C(C)C)c2)cc1	.	.	.	.	.	45.9	.	.
COc1cccc(N2CCN(CC(=O)N(C)Cc3ccccc3Cl)CC2)c1	/	.	/	/	/	.	/	/
Cc1ccc(C(=O)Nc2nc3ccccc3[nH]2)cc1	.	.	.	.	.	49	.	.
Cn1nc(CC(=O)N2CCN(c3ccccc3)CC2)c2ccccc2c1=O	.	.	.	.	.	.	/	/
SMILES	GalR3 antag	SRC2 inh	NCOA1 inh	LRH-1 inv ag	NCOA3 inh	COUP-TFII inh	Gal4-VP16 ctr	NR2F2 inh conf
COC(=O)c1ccc(CN2CCc3ccc(NC(=O)c4ccncc4)cc3C2)cc1	.	.	.	.	.	48	.	.
C=CCn1c(C)cc(C(=O)COC(=O)c2ccc(N)c([N+](=O)[O-])c2)c1C	.	.	.	.	.	.	/	/
NC(=Nc1nc(-c2ccccn2)cc2ccccc12)c1ccccn1	.	.	71	.	81	42	.	.
O=C(CSC1=NCCS1)c1ccc(Cl)cc1	.	.	.	.	.	.	/	/
COC(=O)[C@]12C[C@H](CC(=O)N3CCCC3)C(=O)N(CCC3=CCCCC3)C1=C[C@H](COCc1ccccc1)O[C@@H]2C	.	.	/	/	/	.	/	/
CCNC(=O)CCc1nc(-c2ccc(C(C)C)cc2)no1	/	/	/	/	/	.	/	/
CN(Cc1cn(Cc2ccccc2)nn1)S(=O)(=O)c1ccc(F)cc1Br	/	.	/	/	/	.	/	/
Cc1cnc(NC(=O)COc2ccccc2Cl)s1	.	.	.	.	.	41	.	.
COc1ccc2c(c1)[C@@H](NC(=O)C(F)(F)F)[C@@H]1CCCC[C@]21c1ccccc1	.	.	/	/	/	.	/	/
Cc1nn(C(C)C)c(C)c1CN1CCCC(C(=O)c2cccc(OC(C)C)c2)C1 (stereo not drawn)	.	.	.	.	.	37.5	.	.
CN(CCc1ccccc1)C(=O)c1ccc2c(c1)ncn2C1CCCCC1	/	.	/	/	/	.	/	/
CC1CCC(C(C)C)C(OC(=O)Cn2c(-c3ccccc3)[n+](C)c3ccccc32)C1 (stereo not drawn)	.	.	.	75	79	57	14	38
CN(C)S(=O)(=O)Oc1ccc(C(=O)Nc2cccc(C(F)(F)F)c2)cc1	.	.	.	.	.	54	.	.
CN(CC(=O)Nc1cccc(S(=O)(=O)N2CCCC2)c1)CC(=O)Nc1ccc(Cl)c(C(F)(F)F)c1	.	.	.	.	.	42	.	.
COc1ccc(C2CC(=O)C(c3cccc(C)c3)=CN2Cc2ccccc2)cc1 (stereo not drawn)	.	.	/	/	/	.	/	/
c1ccc(N2CCN(c3cccc(-c4cc5ccccc5s4)n3)CC2)nc1	.	.	.	.	.	.	/	/
Oc1cccc2cc(Nc3ccccc3)cnc12	.	.	.	90	69	55	.	46
Nc1c(C(=O)Nc2ccc3c(c2)OCCO3)nnn1Cc1ccc(Cl)cc1	.	.	.	.	.	.	/	/
